For assay [1], the target named is Myc proto-oncogene protein (Homo sapiens) (UniProt P01106). The assay can be described thus: ATG_Myc_CIS: Attagene CIS-FACTORIAL HepG2 Assay for human Myelocytomatosis (Myc) Proto-Oncogene Transcription Factor (AID 2282990). The following applies: HepG2, Attagene cis-reporter transcription factor activity; actives raise or lower the signal. Summed up: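 HepG2, transient MRTU transfection (cis promoters, endogenous TFs); 24 h dosing; TriZol RNA → oligo(dT) RT → PCR → 6-FAM primer extension → HpaI cut → CE. Bidirectional fit vs DMSO.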
Myc proto-oncogene protein (Homo sapiens), sequence (P01106 whole entry, looked up): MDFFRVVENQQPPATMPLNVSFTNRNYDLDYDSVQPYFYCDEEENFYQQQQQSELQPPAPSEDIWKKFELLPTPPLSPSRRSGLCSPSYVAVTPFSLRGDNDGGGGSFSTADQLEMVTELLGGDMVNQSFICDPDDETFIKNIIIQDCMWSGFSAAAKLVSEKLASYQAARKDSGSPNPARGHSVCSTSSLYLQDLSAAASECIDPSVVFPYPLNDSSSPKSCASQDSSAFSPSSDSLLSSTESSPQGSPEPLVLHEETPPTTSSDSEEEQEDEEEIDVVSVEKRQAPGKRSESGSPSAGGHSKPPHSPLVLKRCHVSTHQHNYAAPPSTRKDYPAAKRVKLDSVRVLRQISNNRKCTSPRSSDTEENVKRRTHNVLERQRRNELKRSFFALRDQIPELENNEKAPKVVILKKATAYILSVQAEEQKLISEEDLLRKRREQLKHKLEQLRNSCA

Assay [2] can be described thus: ATG_NF_kB_CIS: Attagene CIS-FACTORIAL HepG2 Assay for human Nuclear Factor Kappa B (NF-kB) (AID 2282991). The following applies: HepG2 Attagene cis-factorial NF-kB reporter mRNA; actives raise or lower the signal. The method in brief: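 Endpoint from a 52-component multiplexed HepG2 reporter panel: cis-regulated transcription units transiently transfected, 24 h dosing, reporter mRNA quantified by RT-PCR and capillary electrophoresis, scored as increase or decrease against DMSO.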

Assay [3] in a line: ATG_NRF2_ARE_CIS: Attagene CIS-FACTORIAL HepG2 Assay for human Nuclear Factor Erythroid 2 Related Factor 2 (NFR2) response to Antioxidant Response Elements (ARE) (AID 2282992).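 On AC50: reporter mRNA level measured by RT-PCR and capillary electrophoresis fluorescence.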 The following applies: HepG2 Attagene ARE/NRF2 reporter, transcription factor activity; actives raise or lower the signal. The method in brief: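 HepG2 cells transiently transfected with multiplexed cis-regulated reporter transcription units measure endogenous transcription factor activity. Reporter mRNA at 24 h is quantified by RT-PCR, fluorescent labelling and capillary electrophoresis, with bidirectional fitting relative to DMSO.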

Assay [4] can be described thus: ATG_Oct_MLP_CIS: Attagene CIS-FACTORIAL HepG2 Assay for human Octamer-Binding Transcription Factor (Oct) (AID 2282993). The following applies: HepG2 Attagene cis-factorial Oct reporter, mRNA; actives raise or lower the signal. Summed up: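 HepG2, transient MRTU transfection, cis promoter elements; 24 h dosing; RT-PCR/CE fluorescence read-out of reporter mRNA; fit both directions vs DMSO.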

For assay [5], the target named is Cellular tumor antigen p53 (Homo sapiens) (UniProt P04637). The assay can be described thus: ATG_p53_CIS: Attagene CIS-FACTORIAL HepG2 Assay for human p53 Transcription Factor (AID 2282994). The following applies: HepG2 p53 cis-element reporter, Attagene mRNA; actives raise or lower the signal. Summed up:
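HepG2 cells transiently transfected with multiplexed cis-regulated reporter transcription units read endogenous TF activity. After 24 h compound exposure, reporter mRNA was quantified by RT-PCR, fluorescent labelling, HpaI digestion and capillary electrophoresis; bidirectional fits versus DMSO baseline.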

Assay [6] has as its target human Peroxisome Proliferator-activated Receptor alpha (PPARa), PPARA (gene 5465) (UniProt Q07869). The assay can be described thus: ATG_PPARa_TRANS: Attagene TRANS-FACTORIAL HepG2 Assay for human Peroxisome Proliferator-activated Receptor alpha (PPARa) (AID 2283001; active means hit-call score of the fitted dose curve at least 0.9, where 1 is the maximum). Summed up:
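Read-out is fluorescence of reporter cDNA fragments resolved by capillary electrophoresis after RT-PCR. Human HepG2 liver cells carried transfected PPARa-Gal4 chimera and GAL4-UAS reporter units, treated 24 h; activity scored as increase over DMSO.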

Assay [7] has as its target Peroxisome proliferator-activated receptor gamma (Homo sapiens) (UniProt P37231). The assay can be described thus: ATG_PPARg_TRANS: Attagene TRANS-FACTORIAL HepG2 Assay for human Peroxisome Proliferator-activated Receptor-gamma (PPARg) (AID 2283007; active means hit-call score of the fitted dose curve at least 0.9, where 1 is the maximum). The method in brief: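 Endpoint reflects upward reporter mRNA change versus DMSO controls. Setup: transiently transfected HepG2, GAL4-UAS reporters driven by chimeric NR-Gal4, 24 h incubation, RT-PCR with capillary electrophoresis read-out.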

In assay [8] the target is human Retinoic Acid Receptor gamma (RARg), RARG (gene 5916) (UniProt P13631). The assay can be described thus: ATG_RARg_TRANS: Attagene TRANS-FACTORIAL HepG2 Assay for human Retinoic Acid Receptor gamma (RARg) (AID 2283009; active means hit-call score of the fitted dose curve at least 0.9, where 1 is the maximum). The method in brief:
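HepG2 transiently transfected with GAL4-UAS reporter units and chimeric NR-Gal4 constructs; 24 h compound exposure. Reporter mRNA quantified by RT-PCR, FAM labeling, HpaI digestion and capillary electrophoresis; gain-of-signal versus DMSO.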

Assay [9] deals with Nuclear receptor subfamily 1 group I member 2 (Homo sapiens) (UniProt O75469). The assay can be described thus: ATG_PXR_TRANS: Attagene TRANS-FACTORIAL HepG2 Assay for human Pregnane X Receptor (PXR) (AID 2283008; active means hit-call score of the fitted dose curve at least 0.9, where 1 is the maximum). The method in brief: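 HepG2 cells transiently transfected with multiple reporter units, here a PXR-GAL4 chimera driving a GAL4-UAS reporter; 24 h compound exposure. Reporter mRNA measured by RT-PCR, FAM labelling and capillary electrophoresis; gain of signal fitted against DMSO baseline.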
Nuclear receptor subfamily 1 group I member 2 (Homo sapiens), sequence (O75469 whole entry, looked up, the tested form may be a part): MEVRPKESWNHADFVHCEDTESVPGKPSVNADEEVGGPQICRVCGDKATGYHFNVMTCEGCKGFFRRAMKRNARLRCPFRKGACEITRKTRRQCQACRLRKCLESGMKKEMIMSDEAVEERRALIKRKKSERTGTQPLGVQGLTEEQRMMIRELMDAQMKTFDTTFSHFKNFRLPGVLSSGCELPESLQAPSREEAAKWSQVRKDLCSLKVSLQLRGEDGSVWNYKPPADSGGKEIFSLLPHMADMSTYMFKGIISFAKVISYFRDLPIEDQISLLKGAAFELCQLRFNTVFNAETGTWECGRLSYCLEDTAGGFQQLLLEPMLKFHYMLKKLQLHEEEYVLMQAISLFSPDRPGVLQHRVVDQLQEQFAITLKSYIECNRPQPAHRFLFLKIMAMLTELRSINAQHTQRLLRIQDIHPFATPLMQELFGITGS

In assay [10] the target is human Peroxisome Proliferator-activated Receptor delta (PPARd), PPARD (gene 5467) (UniProt Q03181). Briefly: ATG_PPARd_TRANS: Attagene TRANS-FACTORIAL HepG2 Assay for human Peroxisome Proliferator-activated Receptor delta (PPARd) (AID 2283002; active means hit-call score of the fitted dose curve at least 0.9, where 1 is the maximum). Summed up: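 Transient HepG2 transfection (multiple GAL4-UAS RTUs, chimeric receptor-Gal4); 24 h dosing; total RNA → oligo(dT) RT → PCR → 6-FAM primer extension → HpaI cut → CE. Positive direction vs DMSO.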
human Peroxisome Proliferator-activated Receptor delta (PPARd), PPARD (gene 5467), sequence (Q03181 whole entry, looked up, the tested form may be a part): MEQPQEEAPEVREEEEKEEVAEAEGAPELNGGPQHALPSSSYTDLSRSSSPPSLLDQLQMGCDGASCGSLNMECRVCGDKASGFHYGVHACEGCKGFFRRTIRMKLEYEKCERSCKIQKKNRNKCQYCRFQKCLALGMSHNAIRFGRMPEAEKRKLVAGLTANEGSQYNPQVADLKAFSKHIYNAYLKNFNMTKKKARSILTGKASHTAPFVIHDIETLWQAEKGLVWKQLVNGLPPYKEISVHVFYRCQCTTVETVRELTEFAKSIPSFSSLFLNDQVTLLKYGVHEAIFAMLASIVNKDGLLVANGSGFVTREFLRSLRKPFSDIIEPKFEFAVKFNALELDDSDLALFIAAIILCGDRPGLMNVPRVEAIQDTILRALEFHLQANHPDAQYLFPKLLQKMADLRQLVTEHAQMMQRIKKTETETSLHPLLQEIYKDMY

In assay [11] the target is human RAR-related Orphan Receptor beta (RORb), RORB (gene 6096) (UniProt Q92753). The assay can be described thus: ATG_RORb_TRANS: Attagene TRANS-FACTORIAL HepG2 Assay for human RAR-related Orphan Receptor beta (RORb) (AID 2283010; active means hit-call score of the fitted dose curve at least 0.9, where 1 is the maximum). Summed up:
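HepG2 cells transiently transfected with GAL4-UAS reporter units expressing chimeric NR-Gal4 protein; reporter mRNA measured 24 h after dosing by RT-PCR, 6-FAM labelling and capillary electrophoresis. Gain-of-signal fitted relative to DMSO baseline.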

The target of assay [12] is human RAR-related Orphan Receptor gamma (RORg), RORC (gene 6097) (UniProt P51449). The assay can be described thus: ATG_RORg_TRANS: Attagene TRANS-FACTORIAL HepG2 Assay for human RAR-related Orphan Receptor gamma (RORg) (AID 2283011; active means hit-call score of the fitted dose curve at least 0.9, where 1 is the maximum;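 on AC50: potency for induction of reporter transcripts above DMSO so activators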). Summed up:
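Reporter transcripts from a transfected RORg-GAL4 chimera in HepG2 cells were quantified 24 h after dosing by RT-PCR, 6-FAM labelling, HpaI digestion and capillary electrophoresis; increases over DMSO baseline were fitted.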

Assay [13] concerns the target Retinoic acid receptor alpha (Homo sapiens) (UniProt P10276). Briefly: ATG_RARa_TRANS: Attagene TRANS-FACTORIAL HepG2 Assay for human Retinoic Acid Receptor alpha (RARa) (AID 2283005; active means hit-call score of the fitted dose curve at least 0.9, where 1 is the maximum). Summed up:
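Reporter transcripts, measured by RT-PCR with fluorescent labeling and capillary electrophoresis after 24 h dosing, reflect activity of an exogenous human RARa–GAL4 fusion in transiently transfected HepG2. Fitted for increase relative to DMSO.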

The target of assay [14] is human Retinoic Acid Receptor beta (RARb), RARB (gene 5915) (UniProt P10826). Briefly: ATG_RARb_TRANS: Attagene TRANS-FACTORIAL HepG2 Assay for human Retinoic Acid Receptor beta (AID 2283004; active means hit-call score of the fitted dose curve at least 0.9, where 1 is the maximum). The method in brief:
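Induction of reporter mRNA from a chimeric RARb-Gal4 construct was measured by RT-PCR, FAM labelling, HpaI digestion and capillary electrophoresis. Measurements followed 24 h compound treatment of transiently transfected human HepG2 liver cells, with DMSO as baseline.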

Records with an inconclusive call do not appear. The source made the active and inactive calls. How the source made its calls, unless noted: active means hit-call score of the fitted dose curve at least 0.9, where 1 is the maximum; inactive means score below 0.9.

Peroxisome proliferator-activated receptor gamma (Homo sapiens), sequence (P37231 whole entry, looked up, the tested form may be a part): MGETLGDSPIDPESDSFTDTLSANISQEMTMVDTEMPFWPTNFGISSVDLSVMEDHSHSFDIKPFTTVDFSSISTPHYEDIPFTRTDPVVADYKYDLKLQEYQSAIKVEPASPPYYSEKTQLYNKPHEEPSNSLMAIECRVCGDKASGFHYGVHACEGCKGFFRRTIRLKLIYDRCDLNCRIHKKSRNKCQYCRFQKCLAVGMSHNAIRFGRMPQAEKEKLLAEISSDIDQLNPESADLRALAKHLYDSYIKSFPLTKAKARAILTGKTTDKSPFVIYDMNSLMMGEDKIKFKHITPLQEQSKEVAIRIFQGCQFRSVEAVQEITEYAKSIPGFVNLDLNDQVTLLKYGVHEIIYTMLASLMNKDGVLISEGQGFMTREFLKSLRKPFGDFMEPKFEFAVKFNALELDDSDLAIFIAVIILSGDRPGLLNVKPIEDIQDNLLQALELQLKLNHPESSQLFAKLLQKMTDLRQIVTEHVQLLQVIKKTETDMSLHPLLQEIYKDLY
human Peroxisome Proliferator-activated Receptor alpha (PPARa), PPARA (gene 5465), sequence (Q07869 whole entry, looked up, the tested form may be a part): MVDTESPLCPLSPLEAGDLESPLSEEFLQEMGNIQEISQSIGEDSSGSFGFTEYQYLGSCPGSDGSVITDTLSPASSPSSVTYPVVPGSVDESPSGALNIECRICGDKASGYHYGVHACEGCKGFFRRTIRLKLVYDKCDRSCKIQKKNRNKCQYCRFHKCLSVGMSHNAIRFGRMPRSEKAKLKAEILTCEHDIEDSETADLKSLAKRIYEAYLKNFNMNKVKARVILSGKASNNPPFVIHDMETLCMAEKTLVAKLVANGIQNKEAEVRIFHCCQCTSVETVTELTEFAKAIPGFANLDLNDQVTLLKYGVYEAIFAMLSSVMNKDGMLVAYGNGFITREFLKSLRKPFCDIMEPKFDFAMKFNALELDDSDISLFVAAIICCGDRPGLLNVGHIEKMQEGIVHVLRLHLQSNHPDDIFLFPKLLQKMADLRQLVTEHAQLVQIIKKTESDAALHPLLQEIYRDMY
Cellular tumor antigen p53 (Homo sapiens), sequence (P04637 whole entry, looked up): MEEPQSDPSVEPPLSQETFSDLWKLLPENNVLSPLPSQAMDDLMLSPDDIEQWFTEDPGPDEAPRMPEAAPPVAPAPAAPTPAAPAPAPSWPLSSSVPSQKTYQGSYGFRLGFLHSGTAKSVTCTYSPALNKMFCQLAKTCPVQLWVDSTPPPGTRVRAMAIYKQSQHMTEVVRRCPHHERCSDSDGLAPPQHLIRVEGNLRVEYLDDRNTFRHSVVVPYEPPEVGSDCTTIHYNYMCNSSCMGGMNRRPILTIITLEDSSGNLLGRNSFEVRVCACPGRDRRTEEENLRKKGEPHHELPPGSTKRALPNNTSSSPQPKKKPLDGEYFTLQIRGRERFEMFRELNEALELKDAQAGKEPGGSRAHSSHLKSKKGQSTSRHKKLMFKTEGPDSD
human RAR-related Orphan Receptor gamma (RORg), RORC (gene 6097), sequence (P51449 whole entry, looked up, the tested form may be a part): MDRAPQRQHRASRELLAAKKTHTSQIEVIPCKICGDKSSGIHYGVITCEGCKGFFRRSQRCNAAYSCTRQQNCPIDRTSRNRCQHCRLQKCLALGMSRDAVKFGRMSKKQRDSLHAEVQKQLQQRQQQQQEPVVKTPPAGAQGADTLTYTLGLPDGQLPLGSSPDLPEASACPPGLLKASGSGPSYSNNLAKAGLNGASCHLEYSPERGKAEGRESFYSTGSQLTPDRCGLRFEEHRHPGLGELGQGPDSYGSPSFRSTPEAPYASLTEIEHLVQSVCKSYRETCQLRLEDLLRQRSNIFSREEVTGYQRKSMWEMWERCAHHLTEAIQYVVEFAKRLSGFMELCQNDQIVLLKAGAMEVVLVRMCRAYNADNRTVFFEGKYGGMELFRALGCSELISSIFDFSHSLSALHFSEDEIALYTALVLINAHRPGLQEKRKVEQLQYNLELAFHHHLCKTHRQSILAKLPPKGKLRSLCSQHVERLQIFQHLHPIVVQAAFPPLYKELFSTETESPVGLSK
human RAR-related Orphan Receptor beta (RORb), RORB (gene 6096), sequence (Q92753 whole entry, looked up, the tested form may be a part): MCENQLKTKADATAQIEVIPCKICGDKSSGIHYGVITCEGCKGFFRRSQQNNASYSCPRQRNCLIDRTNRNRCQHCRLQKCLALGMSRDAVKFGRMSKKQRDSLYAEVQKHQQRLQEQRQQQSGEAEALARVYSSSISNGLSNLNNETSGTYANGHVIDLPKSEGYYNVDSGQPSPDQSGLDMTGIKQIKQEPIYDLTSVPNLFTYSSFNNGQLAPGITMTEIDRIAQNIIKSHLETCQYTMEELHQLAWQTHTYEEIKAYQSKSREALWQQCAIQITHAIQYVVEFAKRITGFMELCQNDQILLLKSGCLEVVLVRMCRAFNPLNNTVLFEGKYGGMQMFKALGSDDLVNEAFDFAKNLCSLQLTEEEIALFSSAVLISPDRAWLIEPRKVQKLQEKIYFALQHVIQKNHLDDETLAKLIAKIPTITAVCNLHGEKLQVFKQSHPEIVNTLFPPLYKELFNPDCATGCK
human Retinoic Acid Receptor gamma (RARg), RARG (gene 5916), sequence (P13631 whole entry, looked up, the tested form may be a part): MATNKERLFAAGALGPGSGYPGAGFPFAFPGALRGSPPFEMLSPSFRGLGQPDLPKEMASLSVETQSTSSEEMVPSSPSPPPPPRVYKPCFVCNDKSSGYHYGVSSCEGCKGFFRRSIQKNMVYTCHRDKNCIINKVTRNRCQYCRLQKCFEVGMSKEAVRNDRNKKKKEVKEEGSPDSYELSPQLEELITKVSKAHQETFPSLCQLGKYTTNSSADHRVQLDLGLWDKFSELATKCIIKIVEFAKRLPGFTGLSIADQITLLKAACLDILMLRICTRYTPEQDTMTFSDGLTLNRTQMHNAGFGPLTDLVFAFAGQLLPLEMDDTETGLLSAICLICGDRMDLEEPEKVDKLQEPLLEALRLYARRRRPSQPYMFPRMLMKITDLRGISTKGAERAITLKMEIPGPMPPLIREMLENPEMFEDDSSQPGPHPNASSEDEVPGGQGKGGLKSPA
Retinoic acid receptor alpha (Homo sapiens), sequence (P10276 whole entry, looked up, the tested form may be a part): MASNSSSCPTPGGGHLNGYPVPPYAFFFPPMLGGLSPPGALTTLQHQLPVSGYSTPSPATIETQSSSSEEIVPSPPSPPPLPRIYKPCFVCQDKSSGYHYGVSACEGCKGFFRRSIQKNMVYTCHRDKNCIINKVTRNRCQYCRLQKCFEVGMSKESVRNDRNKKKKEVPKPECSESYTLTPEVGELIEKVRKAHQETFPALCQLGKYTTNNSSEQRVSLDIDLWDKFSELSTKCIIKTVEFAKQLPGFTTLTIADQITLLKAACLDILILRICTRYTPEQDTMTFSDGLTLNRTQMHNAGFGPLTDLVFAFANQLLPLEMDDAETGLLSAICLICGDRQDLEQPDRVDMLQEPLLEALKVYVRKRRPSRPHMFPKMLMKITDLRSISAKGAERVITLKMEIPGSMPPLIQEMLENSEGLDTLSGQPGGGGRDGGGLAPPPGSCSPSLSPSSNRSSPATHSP

As to `CC(=O)O[C@@H]1CC2CCC1(C)C2(C)C` (stereo partly specified), the result in [1], in [2], in assay [3], in assay [4], in [5] and in assay [6] was inactive. The molecule was classed as inactive in assay [7] and in [8].

For the molecule `COS(=O)(=O)O`, the call in [1], in [2], in assay [3], in [4], in assay [5] and in assay [6] was inactive. In addition, in assay [9], the call was inactive.

With `CCCC(O)C(O)CO` (stereo unspecified), the molecule was classed as inactive in [1], in [2], in assay [3], in assay [4], in assay [5] and in assay [10]. Also, the outcome in assay [9] and in assay [8] was inactive.

Broadly, the AC50 is the midpoint of the concentration-response curve, whichever way the signal moves. Regarding `O=C(CS)OCCOC(=O)CS`, the call in [1], in assay [4], in assay [6], in [7] and in assay [11] was inactive. In addition, the AC50 in assay [2] was 43.8 µM (active); in assay [3] it was 148 µM (active); in [5] it was 100 µM (active); in assay [12], 67 µM (active).

For `CCCCCc1ccco1`, the molecule was called inactive in [1], in assay [4], in [5] and in assay [10]. Further, the AC50 was 54.2 µM (active) in assay [2], 31.9 µM (active) in assay [3], 4.11 µM (active) in assay [7] and 2.75 µM (active) in assay [9].

On to `C1CCOC1`, for which the molecule was classed as inactive in assay [1], in [2], in assay [3], in assay [4], in assay [5] and in [10]. In addition, the outcome in assay [13], in assay [7], in assay [9] and in assay [8] was inactive.

As for `C=C(C#N)C(=O)OCC`, the result in [1], in assay [3], in assay [4], in assay [6], in assay [7] and in [9] was inactive. The result in [11] and in [12] was inactive. In addition, the AC50 is 100 µM (active) in assay [2] and 80 µM (active) in assay [5].

As to `Cc1c(Cl)cccc1[N+](=O)[O-]`, the call in assay [1], in assay [2], in assay [3], in assay [4], in assay [5] and in [10] was inactive. Further, the molecule was called inactive in assay [9] and in [12].

Regarding `CCCC(C)=O`, the molecule was called inactive in assay [1], in assay [2], in assay [3], in assay [4], in [5] and in assay [10]. Further, the molecule was classed as inactive in assay [13] and in [8].

As to `CC(=O)CC(=O)Nc1ccc(C)cc1C`, the outcome in [1], in [2], in [3], in assay [4], in assay [5] and in [6] was inactive. For the same molecule, the molecule was classed as inactive in assay [9] and in assay [12].

For `CCCOC(=O)c1c(Cl)c(Cl)c(Cl)c(Cl)c1C(=O)OCCC`, the AC50 is 100 µM (active) in assay [1]; 55.3 µM (active) in assay [3]; 148 µM (active) in [4]; 5.66 µM (active) in assay [7]; 4.24 µM (active) in assay [9]. Besides, the molecule was classed as inactive in assay [2], in [5] and in [10].

Take `CCC(C)=O`: the molecule was called inactive in assay [1], in assay [2], in [3], in [4], in assay [5] and in [6]. Besides, the call in assay [8] was inactive.

In the case of `CC(C)(C)C1=CC(=O)C(C(C)(C)C)=CC1=O`, the AC50 in assay [1] was 77.3 µM (active); in assay [2] it was 50 µM (active); in assay [3], 13.7 µM (active); in assay [5] it was 30.5 µM (active); in assay [7], 50 µM (active); in assay [9], 5.78 µM (active). In assay [12], the AC50 is 72 µM (active). Besides, the outcome in assay [4] and in [10] was inactive.

For the molecule `CCCCCCOC(=O)C(C)C`, the molecule was classed as inactive in assay [1], in [2], in [3], in assay [4], in assay [5] and in assay [6]. Also, the call in assay [7] and in assay [12] was inactive.

Turning to `CC1(C)C(=O)N(Cl)C(=O)N1Br`, the call in assay [1], in [2], in assay [3], in [4], in assay [6] and in assay [14] was inactive. Also, the molecule was classed as inactive in [13] and in assay [7].

With `CCC(=O)O[C@@H]1C[C@H]2CC[C@]1(C)C2(C)C`, the outcome in [1], in assay [2], in [3], in assay [4], in [5] and in assay [14] was inactive. Besides, the outcome in assay [13], in assay [8] and in assay [11] was inactive.

As for `CC1=CC[C@@]23C[C@@H]1C(C)(C)[C@@H]2CC[C@H]3C`, the molecule was called inactive in [1], in assay [2], in assay [4], in [5], in assay [7] and in [9]. The outcome in assay [11] and in [12] was inactive. Further, the AC50 in [3] is 100 µM (active).

In the case of `CC1(C)O[C@@H]2[C@@H](CO[C@@]3(COS(N)(=O)=O)OC(C)(C)O[C@@H]23)O1`, the call in assay [1], in assay [2], in [3], in assay [4], in assay [5] and in [7] was inactive. The result in assay [9] was inactive.

Turning to `OCCOCCN1CCN(C2=Nc3ccccc3Sc3ccccc32)CC1`, the outcome in [1], in [2], in assay [4] and in [8] was inactive. Moreover, the half-maximal activity concentration (AC50) in assay [3] was 176 µM (active); in assay [5], 75.8 µM (active); in assay [9] it was 5.77 µM (active).
